Laboratory results published in the supplement of paper PMC10849652.
The full data set covers some 7,900 targets. This sample favours those with a hit. About 0.6% of all pairs of compound and target were hits.

Columns and labels:
Assay in all cases: log2 fold change, soluble protein after heating vs DMSO (PISA); higher = thermal stabilisation; K562 cells, 10 uM, 30 min; active = over 0.2 and 3.5 SD of the protein, either way, in both replicates (recomputed)
Tubastatin A = compound: CN1CCc2c(c3ccccc3n2Cc2ccc(C(=O)NO)cc2)C1 [Tubastatin A]
In short: (§1)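 K562 cells at 2×10^6 cells/mL were treated with 10 μM compound for 30 min. Aliquots were heated for 3 min across 48°C-58°C, pooled, and extracted in PBS with 0.5% NP-40 at 4°C; soluble protein was the supernatant after 21,000xg for 90 min. Soluble protein was quantified by TMTpro 16plex LC-MS/MS with channel sums equalised, and reported as log2 fold change in thermal stability against DMSO controls, with values from duplicates.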

sotrastaurin = compound: CN1CCN(c2nc(C3=C(c4c[nH]c5ccccc45)C(=O)NC3=O)c3ccccc3n2)CC1 [sotrastaurin]
In short: as §1

alvocidib = compound: CN1CC[C@H](c2c(O)cc(O)c3c(=O)cc(-c4ccccc4Cl)oc23)[C@H](O)C1 [alvocidib]
In short: as §1

[1] = compound: CNC(=O)C1=CC=CC=C1NC2=NC(=NC=C2Cl)NC3=C(C=C(C=C3)N4CCOCC4)OC
In short: as §1

defactinib = compound: CNC(=O)c1ccc(Nc2ncc(C(F)(F)F)c(NCc3nccnc3N(C)S(C)(=O)=O)n2)cc1 [defactinib]
In short: as §1

[2] = compound: COC(=O)[C@H](CCSC)NC(=O)C1=C(C=C(C=C1)NC[C@H](CS)N)C2=CC=CC=C2
In short: as §1

filanesib = compound: CON(C)C(=O)N1N=C(c2cc(F)ccc2F)S[C@@]1(CCCN)c1ccccc1 [filanesib]
In short: as §1

zotarolimus = compound: CO[C@H]1C[C@@H]2CC[C@@H](C)[C@@](O)(O2)C(=O)C(=O)N2CCCC[C@H]2C(=O)O[C@H]([C@H](C)C[C@@H]2CC[C@H](n3cnnn3)[C@H](OC)C2)CC(=O)[C@H](C)/C=C(\C)[C@@H](O)[C@@H](OC)C(=O)[C@H](C)C[C@H](C)/C=C/C=C/C=C/1C [zotarolimus]
In short: as §1

alisertib = compound: COc1cc(Nc2ncc3c(n2)-c2ccc(Cl)cc2C(c2c(F)cccc2OC)=NC3)ccc1C(=O)O [alisertib]
In short: as §1

gefitinib = compound: COc1cc2ncnc(Nc3ccc(F)c(Cl)c3)c2cc1OCCCN1CCOCC1 [gefitinib]
In short: as §1

[3] = compound: COc1cccc2cc(-c3nc([C@H]4CC[C@H](C(=O)O)CC4)n4ncnc(N)c34)[nH]c12
In short: as §1

saracatinib = compound: CN1CCN(CCOc2cc(OC3CCOCC3)c3c(Nc4c(Cl)ccc5c4OCO5)ncnc3c2)CC1 [saracatinib]
In short: as §1

[4] = compound: CNc1nc(-c2ccc3c(N)n[nH]c3c2)cc(N2C[C@@H](C(=O)NC3CCCCC3)CC[C@H]2C)n1
In short: as §1

[5] = compound: COC1=CC=C(C=C1)CN2C=CC3=C2C=C(C=C3)C(=O)NO
In short: as §1

[6] = compound: COc1cc2nc(-c3cc(F)ccc3O)nc(N[C@@H]3CNC[C@H]3C(C)(C)O)c2cc1OC
In short: as §1

lapatinib = compound: CS(=O)(=O)CCNCc1ccc(-c2ccc3ncnc(Nc4ccc(OCc5cccc(F)c5)c(Cl)c4)c3c2)o1 [lapatinib]
In short: as §1

pictilisib = compound: CS(=O)(=O)N1CCN(Cc2cc3nc(-c4cccc5[nH]ncc45)nc(N4CCOCC4)c3s2)CC1 [pictilisib]
In short: as §1

rucaparib = compound: CNCc1ccc(-c2[nH]c3cc(F)cc4c3c2CCNC4=O)cc1 [rucaparib]
In short: as §1

encorafenib = compound: COC(=O)N[C@@H](C)CNc1nccc(-c2cn(C(C)C)nc2-c2cc(Cl)cc(NS(C)(=O)=O)c2F)n1 [encorafenib]
In short: as §1

idasanutlin = compound: COc1cc(C(=O)O)ccc1NC(=O)[C@@H]1N[C@@H](CC(C)(C)C)[C@](C#N)(c2ccc(Cl)cc2F)[C@H]1c1cccc(Cl)c1F [idasanutlin]
In short: as §1

Measured: log2 fold change

LMNA isoform 2 (UniProt P02545)
inactive: Tubastatin A 0.052

IKZF1 isoform 2 (UniProt Q13422)
UniProt Q13422, sequence (Q13422 whole entry, looked up): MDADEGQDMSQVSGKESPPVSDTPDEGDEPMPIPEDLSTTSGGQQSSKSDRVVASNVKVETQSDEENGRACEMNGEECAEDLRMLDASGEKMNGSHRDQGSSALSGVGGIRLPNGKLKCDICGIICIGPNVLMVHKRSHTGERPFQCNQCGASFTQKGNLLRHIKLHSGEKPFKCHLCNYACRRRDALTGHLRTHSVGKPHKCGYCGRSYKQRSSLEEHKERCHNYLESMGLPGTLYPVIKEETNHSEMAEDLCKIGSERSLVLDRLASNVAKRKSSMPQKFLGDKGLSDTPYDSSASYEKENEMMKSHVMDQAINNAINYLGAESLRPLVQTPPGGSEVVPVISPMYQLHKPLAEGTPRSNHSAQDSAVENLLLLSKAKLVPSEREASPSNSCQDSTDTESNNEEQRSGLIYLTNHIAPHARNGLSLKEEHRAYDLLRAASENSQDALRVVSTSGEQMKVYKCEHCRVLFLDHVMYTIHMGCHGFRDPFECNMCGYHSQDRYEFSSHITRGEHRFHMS
inactive: sotrastaurin 0.049 | alvocidib -0.101 | Tubastatin A -0.123 | [1] 0.05 | defactinib -0.106 | [2] -0.02 | filanesib -0.075 | zotarolimus 0.1 | alisertib 0.079 | gefitinib -0.044 | [3] -0.031

IKZF1 (UniProt R9R4D9)
inactive: saracatinib 0.019 | alvocidib 0.155 | Tubastatin A -0.158 | [4] -0.038 | [5] -0.167 | zotarolimus -0.192 | [6] 0.084 | lapatinib 0.037 | pictilisib 0.059

MAPK12 (UniProt P53778)
UniProt P53778, sequence (P53778 whole entry, looked up): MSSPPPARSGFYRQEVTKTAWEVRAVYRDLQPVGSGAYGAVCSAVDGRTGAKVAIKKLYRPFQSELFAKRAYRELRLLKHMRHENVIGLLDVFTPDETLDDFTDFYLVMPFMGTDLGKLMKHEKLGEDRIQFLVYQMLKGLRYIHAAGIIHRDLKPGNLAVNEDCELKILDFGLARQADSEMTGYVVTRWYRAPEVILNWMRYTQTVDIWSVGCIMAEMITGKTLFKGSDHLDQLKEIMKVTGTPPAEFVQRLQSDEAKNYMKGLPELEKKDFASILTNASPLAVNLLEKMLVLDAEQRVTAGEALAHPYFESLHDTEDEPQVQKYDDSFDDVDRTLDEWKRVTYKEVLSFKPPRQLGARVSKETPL
inactive: saracatinib 0.119 | Tubastatin A -0.037 | [1] 0.112 | defactinib -0.06 | rucaparib 0.101 | [4] -0.074 | encorafenib 0.017 | [2] 0.059 | [5] 0.066 | filanesib -0.062 | zotarolimus 0.026 | idasanutlin -0.072 | alisertib -0.115 | [6] 0.084 | gefitinib -0.269 | [3] 0.093 | lapatinib -0.056 | pictilisib 0.062

KIF1B isoform 3 (UniProt O60333)
UniProt O60333, sequence (O60333 whole entry, looked up): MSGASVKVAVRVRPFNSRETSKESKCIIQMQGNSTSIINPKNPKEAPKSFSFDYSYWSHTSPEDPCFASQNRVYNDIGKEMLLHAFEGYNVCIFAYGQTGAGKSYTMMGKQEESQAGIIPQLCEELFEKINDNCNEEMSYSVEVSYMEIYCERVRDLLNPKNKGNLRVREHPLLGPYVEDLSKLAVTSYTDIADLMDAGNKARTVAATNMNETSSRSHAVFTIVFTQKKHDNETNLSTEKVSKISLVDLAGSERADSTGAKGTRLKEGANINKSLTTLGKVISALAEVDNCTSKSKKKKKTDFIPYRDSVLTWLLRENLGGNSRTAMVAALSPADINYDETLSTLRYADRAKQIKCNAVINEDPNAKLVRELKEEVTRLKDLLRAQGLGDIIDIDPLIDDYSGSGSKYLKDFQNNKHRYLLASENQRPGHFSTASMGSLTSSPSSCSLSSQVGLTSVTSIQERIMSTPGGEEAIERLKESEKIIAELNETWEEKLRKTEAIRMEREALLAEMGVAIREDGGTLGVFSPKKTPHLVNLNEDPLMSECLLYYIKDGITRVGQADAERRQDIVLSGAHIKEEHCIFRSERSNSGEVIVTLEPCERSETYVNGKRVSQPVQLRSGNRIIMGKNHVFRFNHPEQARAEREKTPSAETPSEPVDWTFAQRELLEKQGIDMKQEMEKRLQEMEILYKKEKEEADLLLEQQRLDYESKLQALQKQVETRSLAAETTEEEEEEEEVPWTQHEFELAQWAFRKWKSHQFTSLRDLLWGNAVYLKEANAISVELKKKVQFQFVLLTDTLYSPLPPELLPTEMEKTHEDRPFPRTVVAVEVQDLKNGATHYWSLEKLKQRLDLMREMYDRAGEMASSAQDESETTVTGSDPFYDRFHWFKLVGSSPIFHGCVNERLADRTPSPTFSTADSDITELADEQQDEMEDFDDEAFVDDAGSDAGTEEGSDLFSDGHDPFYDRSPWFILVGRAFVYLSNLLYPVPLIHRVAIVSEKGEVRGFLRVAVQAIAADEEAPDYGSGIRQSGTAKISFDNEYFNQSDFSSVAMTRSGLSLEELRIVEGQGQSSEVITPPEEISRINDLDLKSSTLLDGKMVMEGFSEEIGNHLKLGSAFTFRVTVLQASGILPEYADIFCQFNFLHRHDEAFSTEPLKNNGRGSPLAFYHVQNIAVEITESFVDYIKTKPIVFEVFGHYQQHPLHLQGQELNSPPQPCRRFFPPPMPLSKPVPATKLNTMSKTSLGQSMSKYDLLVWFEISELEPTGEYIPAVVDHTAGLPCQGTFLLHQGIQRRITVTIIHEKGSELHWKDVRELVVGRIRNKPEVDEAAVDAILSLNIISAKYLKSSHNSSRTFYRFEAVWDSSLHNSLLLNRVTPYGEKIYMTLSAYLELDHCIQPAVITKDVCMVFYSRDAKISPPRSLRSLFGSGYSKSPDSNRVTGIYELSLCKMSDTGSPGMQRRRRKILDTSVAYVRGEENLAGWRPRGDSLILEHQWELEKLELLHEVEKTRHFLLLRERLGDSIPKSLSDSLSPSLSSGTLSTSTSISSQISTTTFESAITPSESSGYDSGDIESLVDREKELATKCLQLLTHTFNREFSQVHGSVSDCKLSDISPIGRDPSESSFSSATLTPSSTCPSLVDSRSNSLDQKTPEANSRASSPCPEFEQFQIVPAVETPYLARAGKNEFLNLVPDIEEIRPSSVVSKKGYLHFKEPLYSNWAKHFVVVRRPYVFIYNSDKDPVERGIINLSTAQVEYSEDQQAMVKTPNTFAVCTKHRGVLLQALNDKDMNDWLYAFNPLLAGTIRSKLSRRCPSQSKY
inactive: defactinib 0.127 | rucaparib -0.046 | encorafenib -0.222 | [2] 0.17 | alisertib 0.251 | [3] -0.037

LAPTM4B (UniProt Q86VI4)
UniProt Q86VI4, sequence (Q86VI4 whole entry, looked up): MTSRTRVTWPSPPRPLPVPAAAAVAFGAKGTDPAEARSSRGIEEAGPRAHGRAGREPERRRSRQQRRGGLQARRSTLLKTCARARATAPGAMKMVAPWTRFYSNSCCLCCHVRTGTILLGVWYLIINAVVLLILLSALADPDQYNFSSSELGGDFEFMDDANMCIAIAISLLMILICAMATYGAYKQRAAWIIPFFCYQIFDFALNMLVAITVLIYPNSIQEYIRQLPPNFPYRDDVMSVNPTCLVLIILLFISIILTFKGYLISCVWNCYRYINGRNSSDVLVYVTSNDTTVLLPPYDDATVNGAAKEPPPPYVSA
inactive: sotrastaurin -0.194 | [1] 0.007 | rucaparib 0 | encorafenib 0.009 | filanesib 0.186 | alisertib -0.027 | [3] 0.007 | pictilisib 0.017

IPP (UniProt Q9Y573)
inactive: idasanutlin 0.051

MAP4 isoform 5 (UniProt P27816)
UniProt P27816, sequence (P27816 whole entry, looked up): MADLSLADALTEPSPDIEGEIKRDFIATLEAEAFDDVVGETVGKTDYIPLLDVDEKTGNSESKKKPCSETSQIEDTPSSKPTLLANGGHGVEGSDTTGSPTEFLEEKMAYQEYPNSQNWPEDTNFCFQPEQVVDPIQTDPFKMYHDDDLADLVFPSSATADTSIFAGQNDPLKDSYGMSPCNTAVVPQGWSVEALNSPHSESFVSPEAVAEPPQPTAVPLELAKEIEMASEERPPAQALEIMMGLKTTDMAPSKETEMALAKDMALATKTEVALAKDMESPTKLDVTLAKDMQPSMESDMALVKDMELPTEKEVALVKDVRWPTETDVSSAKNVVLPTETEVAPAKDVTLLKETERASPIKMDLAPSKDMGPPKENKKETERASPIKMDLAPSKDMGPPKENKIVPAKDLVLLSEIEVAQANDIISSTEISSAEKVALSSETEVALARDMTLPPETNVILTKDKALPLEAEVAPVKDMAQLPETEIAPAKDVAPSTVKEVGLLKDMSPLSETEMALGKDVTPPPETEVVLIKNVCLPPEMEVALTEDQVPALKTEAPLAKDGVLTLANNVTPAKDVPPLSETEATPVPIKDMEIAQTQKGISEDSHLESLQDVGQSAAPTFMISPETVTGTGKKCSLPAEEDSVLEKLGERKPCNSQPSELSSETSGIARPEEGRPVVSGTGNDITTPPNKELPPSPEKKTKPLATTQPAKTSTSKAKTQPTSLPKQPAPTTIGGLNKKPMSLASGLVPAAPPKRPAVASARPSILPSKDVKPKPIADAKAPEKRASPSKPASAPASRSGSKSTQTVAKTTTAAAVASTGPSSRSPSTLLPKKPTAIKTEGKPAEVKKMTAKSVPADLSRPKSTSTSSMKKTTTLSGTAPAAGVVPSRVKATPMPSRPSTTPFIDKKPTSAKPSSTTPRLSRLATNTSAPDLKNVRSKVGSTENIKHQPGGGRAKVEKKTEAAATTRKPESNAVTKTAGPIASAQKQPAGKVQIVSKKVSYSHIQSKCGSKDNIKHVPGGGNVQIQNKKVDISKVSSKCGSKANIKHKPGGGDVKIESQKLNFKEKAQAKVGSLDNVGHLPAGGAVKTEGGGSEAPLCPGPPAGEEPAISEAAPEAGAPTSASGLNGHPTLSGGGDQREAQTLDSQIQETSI
inactive: sotrastaurin -0.16 | [1] 0.13 | rucaparib 0.046 | encorafenib 0.094 | filanesib -0.039 | idasanutlin -0.025 | alisertib 0.143 | [6] -0.033 | gefitinib -0.005 | [3] -0.045 | lapatinib 0.036

MCOLN3 (UniProt Q8TDD5)
inactive: Tubastatin A -0.001 | [1] -0.141 | rucaparib -0.275 | encorafenib -0.026 | alisertib 0.058 | [6] 0.068 | gefitinib -0.04 | [3] -0.035 | lapatinib -0.02 | pictilisib 0.044

MAPK7 (UniProt Q13164)
UniProt Q13164, sequence (Q13164 whole entry, looked up): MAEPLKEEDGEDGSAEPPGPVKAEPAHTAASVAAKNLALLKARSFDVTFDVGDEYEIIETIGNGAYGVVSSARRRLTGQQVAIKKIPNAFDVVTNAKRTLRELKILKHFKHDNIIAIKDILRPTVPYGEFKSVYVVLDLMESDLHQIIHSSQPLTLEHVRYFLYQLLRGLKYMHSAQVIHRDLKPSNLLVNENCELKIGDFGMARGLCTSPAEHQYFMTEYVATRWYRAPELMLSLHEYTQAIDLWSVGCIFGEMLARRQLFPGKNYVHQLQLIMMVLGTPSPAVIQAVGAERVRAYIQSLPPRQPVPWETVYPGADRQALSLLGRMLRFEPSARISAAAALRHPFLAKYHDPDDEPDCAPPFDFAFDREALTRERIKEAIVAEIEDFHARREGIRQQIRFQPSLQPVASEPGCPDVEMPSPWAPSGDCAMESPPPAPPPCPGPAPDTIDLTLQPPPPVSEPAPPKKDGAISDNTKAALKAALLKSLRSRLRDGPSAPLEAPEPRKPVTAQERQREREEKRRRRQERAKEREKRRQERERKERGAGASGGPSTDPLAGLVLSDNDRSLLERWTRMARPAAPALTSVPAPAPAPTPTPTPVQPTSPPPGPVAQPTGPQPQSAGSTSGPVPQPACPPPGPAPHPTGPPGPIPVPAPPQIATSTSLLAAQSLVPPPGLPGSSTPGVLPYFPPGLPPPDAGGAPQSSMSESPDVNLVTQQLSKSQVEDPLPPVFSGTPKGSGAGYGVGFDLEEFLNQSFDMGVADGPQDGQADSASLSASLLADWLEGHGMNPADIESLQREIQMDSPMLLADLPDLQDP
inactive: [5] -0.066 | idasanutlin 0.003 | pictilisib 0.108
